# Rows were chosen to be rich in hits. Some 0.87% of all compounds tested hit in one or more screens of this group.
# IDE act = boosts human insulin-degrading enzyme activity in HEK cells; activation, % at 5.96 µM; P14735; hit rate 0.073% among 340,000; FAbeta-B cleavage, fluorescence polarization; 0% vehicle, 100% cell-free pure enzyme wells;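 active means activation above the mean of all tested compounds plus 3 SD, set per screening campaign, cut at about 17% in these data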
# IDE inh = inhibits human insulin-degrading enzyme in HEK cells; FAbetaB cleavage, fluorescence polarization; inhibition, % at 5.59 µM; hit rate 0.41% among 320,000; AID 434962;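 active means percent inhibition above the average of all tested compounds plus 3 SD, set per screening campaign, cut at about 16% in these data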;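 further: IDE supplied by intact live HEK cells; FP after avidin binding of uncleaved biotin substrate so inhibition keeps polarization high; 0% = DMSO wells and 100% = 60 µM reference IDE inhibitor Ii1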
# NOD2 RIPK2 PPI = blocks binding of human NOD2 to RIPK2; CHO BLA complementation NOD2-RIPK2, CCF4 ratio; inhibition, % at 4.98 µM; hit rate 0.38% among 360,000; in the data active means inhibition above about 21%;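 further: 0% = vehicle only and 100% = reference blocker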
# TLR9-MyD88 block = blocks human TLR9 binding to MyD88; CHO BLA complementation TLR9-MyD88, CCF4 FRET ratio; inhibition, % at 4.98 µM; hit rate 0.21% among 340,000; AID 504734;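 active means inhibition above the mean over all tested compounds plus 3 SD, cut at about 21% in these data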;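 further: 0% = DMSO only wells and 100% = clavulanate BLA inhibitor control wells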
# TLR4-MyD88 BLA = TLR4-MyD88 interaction inhibition in cells; inhibition, % at 8.4 µM; HeLa CL3-4 TLR4/MyD88 BLA complementation, FRET ratio; O00206+Q99836; hit rate 0.18% among 200,000; in the data active means inhibition above about 25%;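 further: 0% = vehicle and 100% = reference inhibitor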
# TLR4 MyD88 cnf = TLR4-MyD88 interaction inhibition confirmed. hit rate 50% among 350. inhibition, % at 8.4 µM. shares compounds with TLR4-MyD88 BLA. HeLa CL3-4 BLA complementation, CCF4 FRET ratio;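 active means mean inhibition across three repeat runs above about 25% carried over from the earlier screen, limit read from the data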;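 further: plate controls were DMSO only for no effect and clavulanic acid blocking BLA at full dose for full effect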
# BLA inhibitor ct = counter-screen for TLR4-MyD88 inhibitors: beta-lactamase reporter inhibitors; shares compounds with TLR4-MyD88 BLA; AID 1237; hit rate 63% among 350; HeLa BLA reporter, CCF4 FRET ratio; inhibition, % at 8.4 µM;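 active means mean inhibition over three repeats above about 26% taken from the earlier screen, limit read from the data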;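 further: HeLa cells stably expressing beta-lactamase reporter as counterscreen for TLR4-MyD88 inhibitors; 0% = DMSO and 100% = clavulanic acid full inhibition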
# IDE cell inh cf = confirmation of human insulin-degrading enzyme inhibitors in cells. HEK cells, FAbetaB cleavage, fluorescence polarization. AID 435028. shares compounds with IDE inh. hit rate 51% among 1,200. inhibition, % at 5.59 µM;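 active means mean inhibition across triplicate wells above the cutoff set by the earlier primary insulin-degrading enzyme screen, cut at about 16% in these data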;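 further: 0% = DMSO wells and 100% = 60 µM reference IDE inhibitor Ii1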
# HEK cytotox = kills HEK cells in IDE inhibitor counter-screen; shares compounds with IDE inh; HEK293 cytotoxicity, ATP luminescence; inhibition, % at 5.59 µM; hit rate 28% among 1,200; in the data active means inhibition above about 22%;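 further: 0% = vehicle wells and 100% = reference cytotoxic drug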
# TLR9-MyD88 conf = TLR9-MyD88 interaction inhibition, confirmation; hit rate 51% among 680; shares compounds with TLR9-MyD88 block; AID 540250; inhibition, % at 4.98 µM; CHO TLR9/MyD88 BLA complementation, CCF4 FRET ratio;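 active means mean inhibition across three repeats above about 21% taken from the earlier screen, limit read from the data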;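 further: blue over green emission ratio reports constitutive TLR9 MyD88 association via BLA complementation; 0% = DMSO vehicle wells and 100% = clavulanate BLA inhibitor wells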
# BLA counter-1 = non-selective beta-lactamase inhibitors in TLR9-MyD88 counter-screen; shares compounds with TLR9-MyD88 block; CHO-BLA cells, CCF4 FRET ratio, BLA reporter; hit rate 7% among 680; inhibition, % at 4.98 µM;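 active means mean inhibition above a 50% cutoff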;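 further: counterscreen of TLR9-MyD88 hits on CMV-driven BLA in CHO-K1 cells; 0% = DMSO alone and 100% = clavulanate blocking BLA; higher means less blue over green ratio so more BLA blockade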
# TLR9 CHO cytotox = counter-screen for TLR9-MyD88 inhibitors: cytotoxicity in CHO cells; shares compounds with TLR9-MyD88 block; luminescence; inhibition, % at 4.98 µM; hit rate 39% among 680; AID 588336; in the data active means inhibition above about 11%
# NOD2 RIPK2 conf = NOD2-RIPK2 interaction inhibition confirmed; CHO cells, NOD2-RIPK2 BLA complementation, CCF4 FRET; shares compounds with NOD2 RIPK2 PPI; inhibition, % at 4.98 µM; hit rate 70% among 1,200; AID 624370;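 active means mean inhibition across replicates above a set limit taken from the earlier primary screen, cut at about 21% in these data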;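 further: 0% = DMSO-only wells and the high end = clavulanate BLA-blocked wells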
# BLA counter-2 = NOD2-RIPK2 counterscreen BLA reporter activity | shares compounds with NOD2 RIPK2 PPI | CHO BLA reporter, CCF4 FRET ratio | inhibition, % at 4.98 µM | hit rate 57% among 1,200;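 active means mean inhibition above the low-control mean inhibition plus three low-control SD, cut at about 11% in these data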;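 further: 0% = DMSO only wells and 100% = clavulanate high control wells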
# Numbers without * were called inactive; nt = no result given.
SMILES,IDE act,IDE inh,NOD2 RIPK2 PPI,TLR9-MyD88 block,TLR4-MyD88 BLA,TLR4 MyD88 cnf,BLA inhibitor ct,TLR9-MyD88 conf,BLA counter-1,TLR9 CHO cytotox,NOD2 RIPK2 conf,BLA counter-2,others
CN1C2CCC1/C(=C\c1ccc(F)cc1)C(=O)/C2=C/c1ccc(F)cc1,3,-1,1,9,1,nt,nt,nt,nt,nt,nt,nt,
O=C(NCc1ccccc1)C(c1ccc(C(F)(F)F)cc1)n1c(=O)c(-c2ccccc2)nc2ccccc21 (configuration not stated),nt,nt,3,nt,nt,nt,nt,nt,nt,nt,nt,nt,
N#Cc1sc2nc(-c3cccs3)cc(-c3ccc(Cl)cc3)c2c1N,1,6,24*,30*,44*,47*,75*,46*,45,3,64*,66*,
N=C1/C(=C/c2cccn2Cc2ccc(F)cc2)C(=O)N=C2SC=CN12,1,3,3,-5,-10,nt,nt,nt,nt,nt,nt,nt,
COc1cccc(NC(=O)CN(C)C(=O)c2cc(CN3C(=O)c4ccccc4C3=O)ccc2OC)c1,-2,nt,1,-15,nt,nt,nt,nt,nt,nt,nt,nt,
CCCN1C(=O)/C(=C/c2ccc(N3CCCC3)c(C)c2)NC1=S,-110,95*,35*,35*,37*,37*,69*,26*,28,2,49*,55*,IDE cell inh cf=128*;HEK cytotox=27*
CCOc1ccc2[nH]c3c(N4CCC5(CC4)OCCO5)ncnc3c2c1,nt,8,nt,nt,nt,nt,nt,nt,nt,nt,nt,nt,
O=c1oc2ccccc2cc1-c1nc2c(s1)CCc1ccccc1-2,5,1,40*,49*,31*,47*,81*,51*,58*,-2,69*,79*,
Cn1c(-c2c(N)n(-c3ccccc3)c3nc4ccccc4nc23)nc2ccccc21,3,1,55*,47*,54*,49*,76*,42*,46,12*,71*,73*,
Cc1[nH]c2ccccc2c1/C=N/Nc1ccc([N+](=O)[O-])cc1,-3,2,28*,26*,31*,24,43*,17,15,4,30*,42*,
O=C1NC[C@H](CCCCN2C[C@H](Cc3ccc(O)cc3)N(CCc3ccccc3)C(=O)C2=O)N(Cc2ccccc2)C1=O,nt,nt,-14,nt,nt,nt,nt,nt,nt,nt,nt,nt,
Cc1nc(N2N=C3/C(=C/c4ccc(F)cc4)CCCC3C2c2ccc(F)cc2)sc1C(=O)N(C)C (configuration not stated),7,0,42*,21,41*,37*,65*,nt,nt,nt,57*,65*,
CCCCCCCCn1c2c(c(=N)c3ccccc31)CCC2,nt,nt,21*,nt,35*,22,28*,nt,nt,nt,16,-2,
COc1ccc(NC(=O)c2ccc(-c3c(C)noc3C)c3ccoc23)cc1,nt,nt,5,nt,nt,nt,nt,nt,nt,nt,nt,nt,
Cc1cc(Br)c2c(c1)C1(OCCO1)C(=O)N2,0,-4,-6,10,nt,nt,nt,nt,nt,nt,nt,nt,
CCCCNC(=O)c1nn(-c2ccccc2OC)c(=O)c2ccccc12,-2,8,26*,24*,26*,20,23,14,18,1,23*,24*,

# Source: PubChem
